From PubChem BioAssay

How the values were obtained:
[1] = tested on: Human papillomavirus type 1a protein E7 (residues 44-93); assay: small molecules binding HPV E7 44-93 – biochemical, small-molecule microarray, residues 44-93, 635 nm fluorescence, primary screen (AID 1108); details: fluorescence 635 nm, higher = more signal;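 also: E7 fragment applied at 1 µg/mL in TBST for 1 h at 4 C; score combines spot fluorescence with its signal to noise ratio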
[2] = hepatitis C replication reporter changes, two-sided – Huh7 cells, luciferase reporter, HCV replication inhibitor project, primary screen (AID 1109); details: Huh7 HCV replicon luciferase reporter, 48 h; higher = more signal;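 also: huh7 hepatoma cells harbouring a luciferase neomycin HCV replicon reporter; luciferase luminescence as measure of HCV replicon replication; test concentration not given here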
[3] = biological target: Left-right determination factor 2 (Homo sapiens) (UniProt O00292); assay: small molecules binding LEFTY2 protein – biochemical, small-molecule microarray, 635 nm fluorescence scan, primary screen (AID 1110); details: higher = more signal
[4] = biological target: Calmodulin-1 (Homo sapiens) (UniProt P0DP23); assay: small molecules binding calmodulin-1 with EGTA – biochemical, small-molecule microarray, Cy5-labelled CALM1, profiling panel (AID 1111); details: Cy5-CALM1 binding fluorescence, higher = more signal;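 also: labelled calmodulin applied in Tris saline Tween buffer holding calcium plus EGTA and DTT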
[5] = biological target: Calmodulin-1 (Homo sapiens) (UniProt P0DP23); assay: small molecules binding Ca-loaded calmodulin-1 – biochemical, small-molecule microarray, Cy5-labelled CALM1, plus calcium, artefact control for SMM control-protein annotation, profiling panel (AID 1112); details: Cy5-CALM1 binding fluorescence, higher = more signal;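 also: score merges spot fluorescence with signal to noise from triplicate slides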
[6] = probe aWnt5a binding to arrayed compounds – biochemical, biotinylated probe, 635/667 nm fluorescence, primary screen (AID 1113); details: small-molecule microarray, higher = more signal;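 also: score merges 667 nm fluorescence intensity with signal-to-noise per printed feature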
[7] = probe aShh binding to arrayed compounds – biochemical, biotinylated probe, 635/667 nm fluorescence, primary screen (AID 1114); details: small-molecule microarray, higher = more signal;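 also: probe is biotin-labelled aShh protein from a stem cell growth factor screen; measures binding of labelled protein to compounds printed on the slide; score merges feature fluorescence at 667 nm with signal-to-noise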
[8] = probe aNog binding to arrayed compounds – biochemical, biotinylated probe, 635/667 nm fluorescence, primary screen (AID 1115); details: small-molecule microarray, higher = more signal;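 also: probe is biotinylated aNog protein used at 0.15 µg/mL for 1 h at 4 C; z-score combines 667 nm fluorescence of each spot with its signal to noise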
[9] = biological target: Torsin-1A-interacting protein 1 (Homo sapiens) (UniProt Q5JTV8); assay: compound microarray binding of lysate hLAP1 – cell lysate, small-molecule microarray, COS7 lysate, 635/667 nm fluorescence, primary screen (AID 1116); details: 635 nm fluorescence, higher = more signal
[10] = biological target: Alpha-bungarotoxin (Bungarus multicinctus) (UniProt P60615); assay: compounds binding labelled alpha-BTX control protein – biochemical, small-molecule microarray, Alexa647 label, 635/667 nm fluorescence, artefact control for SMM control protein annotation, profiling panel (AID 1117); details: alpha-BTX-A647 binding fluorescence, higher = more signal
Sequence of Alpha-bungarotoxin (Bungarus multicinctus) (P60615 whole entry, looked up): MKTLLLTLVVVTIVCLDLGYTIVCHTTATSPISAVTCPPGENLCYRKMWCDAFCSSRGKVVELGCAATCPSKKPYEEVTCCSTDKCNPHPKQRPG

Sequence of Left-right determination factor 2 (Homo sapiens) (O00292 whole entry, looked up): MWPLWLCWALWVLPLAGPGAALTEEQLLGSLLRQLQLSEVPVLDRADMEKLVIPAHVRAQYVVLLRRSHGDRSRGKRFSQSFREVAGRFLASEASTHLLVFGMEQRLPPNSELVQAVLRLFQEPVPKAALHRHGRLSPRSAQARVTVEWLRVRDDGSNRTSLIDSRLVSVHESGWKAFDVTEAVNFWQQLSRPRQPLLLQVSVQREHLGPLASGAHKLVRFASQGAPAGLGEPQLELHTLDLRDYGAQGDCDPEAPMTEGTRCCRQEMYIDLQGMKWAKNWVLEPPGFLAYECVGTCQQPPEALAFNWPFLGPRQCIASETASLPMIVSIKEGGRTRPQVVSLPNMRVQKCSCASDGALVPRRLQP
Sequence of Torsin-1A-interacting protein 1 (Homo sapiens) (Q5JTV8 whole entry, looked up): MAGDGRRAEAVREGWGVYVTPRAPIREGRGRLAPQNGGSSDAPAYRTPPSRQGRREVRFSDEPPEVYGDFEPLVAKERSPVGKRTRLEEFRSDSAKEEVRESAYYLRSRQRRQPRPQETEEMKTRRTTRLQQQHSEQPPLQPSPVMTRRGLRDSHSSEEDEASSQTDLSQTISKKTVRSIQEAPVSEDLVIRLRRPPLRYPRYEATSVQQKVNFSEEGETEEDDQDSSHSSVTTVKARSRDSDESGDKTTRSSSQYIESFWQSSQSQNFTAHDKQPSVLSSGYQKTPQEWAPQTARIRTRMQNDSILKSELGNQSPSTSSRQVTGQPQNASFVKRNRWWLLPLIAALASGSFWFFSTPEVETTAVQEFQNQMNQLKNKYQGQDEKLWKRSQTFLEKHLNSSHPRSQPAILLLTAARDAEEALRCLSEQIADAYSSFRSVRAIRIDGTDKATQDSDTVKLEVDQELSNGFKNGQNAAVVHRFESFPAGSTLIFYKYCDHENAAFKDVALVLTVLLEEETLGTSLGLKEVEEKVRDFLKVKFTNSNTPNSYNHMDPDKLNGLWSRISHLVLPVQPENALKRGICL

| Structure (SMILES) | composite z-score [1] | z-score [2] | composite z-score [3] | composite z-score [4] | composite z-score [5] | composite z-score [6] | composite z-score [7] | composite z-score [8] | composite z-score [9] | composite z-score [10] |
| --- | --- | --- | --- | --- | --- | --- | --- | --- | --- | --- |
| CCOC(=O)C1=C(C(=O)OCC)N(S(=O)(=O)CC[Si](C)(C)C)[C@H](c2ccccc2)CC1 | 1.3 | -2.8 | -0.171 | 0.435 | 0.161 | 0.0307 | -0.164 | 0.118 | 0.356 | 1.23 |
| CO[C@H]1O[C@H](CO)[C@@H](OC(=O)Nc2ccc3c(c2)OCO3)[C@@H]2OC(=O)[C@@H](Cc3ccccc3)C/C=C/C[C@H](Cc3ccccc3)C(=O)O[C@@H]12 | 1.37 | -2.54 | 0.0694 | 0.929 | -0.728 | 0.0533 | 0.149 | 1.09 | 0.0909 | 0.732 |
| COC(=O)[C@@H]1N=C(c2ccc(OCCCO)cc2)O[C@@H]1c1ccccc1CN=[N+]=[N-] | 1.41 | -2.67 | -0.769 | 0.393 | -0.292 | 0.0224 | 0.131 | 1.29 | 0.609 | 0.893 |
| C=C(/C(=C/C[C@H](OC(=O)c1ccncc1)c1ccccc1OCCO)c1cc(C(=O)OC)ccc1OC)C(C)C | 1.03 | -2.96 | 0.255 | -0.23 | -0.587 | 0.132 | 0.0639 | -0.194 | 0.0538 | 1.42 |
| CC(C)N1CC=CC23O[C@@H]4C=CCCOC(=O)C4[C@H]2C(=O)N(CCCCCO)[C@@H]3C1=O (stereo not given in full) | -0.734 | -0.26 | -1.18 | 0.861 | -1.34 | -0.124 | -0.0011 | -0.123 | 1.92 | 2.25 |
| CC(C)CNC(=O)[C@@H]1c2ccccc2C(=O)N(CC23CC4CC(CC(C4)C2)C3)[C@H]1c1ccc(CO)cc1 | 1.34 | -1.05 | 0.0408 | 0.725 | 0.769 | -0.0685 | 0.14 | -0.436 | 0.862 | 1.15 |
| CN1C(=O)C2C=CC(C(O)c3ccc(-c4ccccc4)s3)N(Nc3ccccc3)C2C1=O (stereo not given) | 0.965 | -0.593 | 0.0874 | 1.41 | 0.186 | -0.0103 | 0.296 | 1.49 | 1.07 | 2 |
| CC(C)[C@@H](C(=O)O)n1cc(-c2ccccc2)nn1 | 0.972 | 0.281 | 0.396 | 0.913 | 0.957 | 0.0145 | 0.227 | -0.0238 | 0.941 | 1.03 |
| COCCOC(=O)N1C(=O)[C@@]2(c3cc(C#CC4=CCCCC4)ccc31)[C@H](c1ccccc1OCCO)N1[C@H](c3ccccc3)[C@H](c3ccccc3)OC(=O)[C@H]1[C@@H]2C(N)=O | 1.32 | -3.44 | 0.62 | 0.367 | -0.416 | -0.0758 | -0.167 | -0.512 | 0.383 | 0.161 |
| CC(C)CNC(=O)[C@@H]1c2ccccc2C(=O)N(Cc2ccccc2)[C@H]1c1ccc(CO)cc1 | 0.93 | 0.372 | -1.35 | -0.148 | -0.202 | -0.253 | -0.1 | 0.127 | 0.936 | -0.865 |
| C=C(C(=O)CC[C@@H](OC(C)=O)c1cccc(OCCO)c1)C(C)C | 0.974 | -3.23 | -0.865 | -0.35 | -0.94 | -0.0276 | -0.223 | -0.0863 | 0.847 | 0.221 |
| COC(=O)[C@@]1(Cc2ccc(F)cc2)[C@H]2c3cc(C(=O)N(C)C)n(CCn4cc([N+](=O)[O-])nc4C)c3C[C@H]2CN1C(=O)c1ccccc1 | 0.81 | -0.112 | -0.831 | 0.892 | 0.378 | -0.003 | 0.631 | 1.08 | 1.49 | 0.0533 |
| CN1C(=O)C2C(C1=O)C1C=C(c3ccc(CO)cc3)C2C(c2cccs2)N1C (stereo not given) | 0.104 | 0.706 | -0.112 | 1.47 | 0.312 | -0.1 | -0.0553 | -0.12 | 2.17 | 1.86 |
